Pf growth 96h – P. falciparum growth inhibition at 96 hour, primary screen for plastid delayed-death inhibitors; P. falciparum luciferase reporter growth, 96 h; Potency, µM (series often up to 28.7 µM), without a hit: at the highest dose activity change, negative = inhibition, actives largely listed as inhibitors; actives 6.9% (n = 320,000); AID 504834; note: potency is the fitted concentration of half-maximal effect; % is set by controls: 0 for no effect and ±100 for the full control effect
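Erythrocytes infected with luciferase-expressing P. falciparum were dispensed at 2% hematocrit and 0.05% parasitemia (final), then incubated with compounds 96 hours at 37 C in 5% CO2. Luminescence after detection reagent addition reported growth.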
CHX counter – counter-screen for Shiga toxin inhibitors: cycloheximide protein synthesis inhibition. cell reporter, cycloheximide protein synthesis inhibition counterscreen. max response, %. actives 12% (n = 300,000). AID 2314; in the data active = max response mostly above about 13%, no sharp cut-off; inactive = mostly below about 14%; note: read at 38.3 µM for the half of the compounds with a filed dose; 0% is about no effect
Shiga toxin inh – Shiga toxin inhibition. AID 2315. actives 9.2% (n = 290,000). Vero cells, Shiga toxin protein synthesis inhibition reporter. inhibition, % at 38.7 µM; in the data active = inhibition mostly above about 28%, no sharp cut-off; inactive = mostly below about 43%; note: 0% is about no effect
Pf growth 48h – P. falciparum growth inhibition at 48 hours (one generation); P. falciparum luciferase growth in erythrocytes, 48 h; Potency, µM (series often up to 28.7 µM), for inactives: at the highest dose activity change, negative = inhibition, hits mostly inhibitors; actives 5.9% (n = 310,000); note: potency is the fitted concentration of half-maximal effect; % is set by controls: 0 for no effect and ±100 for the full control effect
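Cell-based growth assay: transgenic P. falciparum expressing firefly luciferase, cultured in red cells within RPMI 1640 containing 0.5% w/v Albumax, 24 mM bicarbonate and gentamycin. A drop in luciferase activity indicates inhibition.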
HCV inh – blocks hepatitis C virus; Potency, µM (doses to about 41.8 µM), for the others: top-dose activity change, negative = inhibition, most hits filed as inhibitors; Huh7.5.1 HCVcc-Cre infection, luciferase reporter, 44 h; actives 3.4% (n = 340,000); note: potency is the fitted concentration of half-maximal effect; % is set by controls: 0 for no effect and ±100 for the full control effect
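Reporter virus HCVcc-Cre (~0.5 moi) infects cells exposed to compound; seeding density 1,000 cells/well with 4 h settling beforehand. Luminescence, 15 sec read, taken 44 h post-infection following a 15 min RT substrate incubation.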
AMA1 RON2 block – inhibitors of Plasmodium falciparum AMA1-RON2 interaction. AlphaScreen AMA1-biotinylated RON2 peptide binding. Potency, µM (series often up to 58.2 µM), without a hit: at the highest dose activity change, negative = inhibition, hits mostly inhibitors. actives 0.2% (n = 360,000). AID 720542;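 note: potency is the fitted concentration of half-maximal effect; 0% = vehicle wells and -100% = peptide control; nearly all actives have a fitted effect of over 45% in size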
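AMA1 (3D7) with his tag at 25 nM final met compounds first, then biotinylated RON2 peptide at 25 nM; detection used donor plus acceptor beads, 10 µg/mL apiece, read by AlphaScreen after 30 min at room temperature.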
Numbers without * were called inactive; ? = inconclusive; . = not tested or not shown; [ ] = dose if it differs, or a comment. Hits are enriched below; roughly 21% of the tested compounds scored in any of these assays. Unless noted, calls come from the whole dose curve; as a rule, active = well fitted curve in the direction sought with a large enough effect; inconclusive = small, poorly fitted or top-dose-only effect, or another doubt; inactive = no such curve, though single readings can be large; an effect the other way counts as inactive or inconclusive.

SMILES | Pf growth 96h | CHX counter | Shiga toxin inh | Pf growth 48h | HCV inh | AMA1 RON2 block
CC1CCC(C(C)C)C(=O)/C1=C/c1ccc(N)cc1 (stereo not drawn) | 84% | 35* | 92* | 52% | -8% | 0%
C[C@@H]1CNC(=O)c2c(C(=O)Nc3cccc(Cl)c3)ncn21 | . | . | . | . | . | 86%
O=C(COC(=O)c1ccccc1Nc1ccccc1)Nc1ccccc1 | 12% | 1 | 3 | -5% | -6% | 15%
CSc1cccc(N2CC(C(=O)N(Cc3nnc(-c4ccccc4Cl)o3)C3CC3)CC2=O)c1 (stereo not drawn) | -28% | 9 | -8 | ? | -23% | -7%
CC1(C)CC2(CCO1)OC(=O)CC2C(=O)Nc1cccc2ccccc12 (stereo not drawn) | 201% | 11 | 1 | . | -4% | -11%
Cc1ccc(Nc2nc(N)nc(-c3oc4ccccc4c3C)n2)cc1 | -8% | 23* | 46* | ? | ? | -1%
CN(CC(=O)NCc1ccccc1Cl)S(=O)(=O)c1ccc2c(c1)n(C)c(=O)c(=O)n2C | -6% | 1 | -7 | ? | 4% | -2%
COc1ccc(/C=C2\SC(=S)N(C(C)C(=O)NC3C=CS(=O)(=O)C3)C2=O)cc1 (stereo not drawn) | 27% | 23* | 31* | 33% | ? | 5%
O=C(NNC(=O)c1ccc[nH]1)Nc1cccc(C(F)(F)F)c1 | 66% | 43* | 72* | 28% | 17% | 55%
O=C(COc1ccccc1)N=C1SC2CS(=O)(=O)CC2N1Cc1ccccc1 (stereo not drawn) | 13µM* | 3 | -5 | ? | -16% | 4%
CCNC(=S)N/N=C/c1cccc(OCc2c(F)cccc2Cl)c1 | ? | 18 | 33 | ? | ? | 22%
COc1ccc(CCNC(=O)CN(C)S(=O)(=O)c2ccc(OC)cc2)cc1 | ? | -2 | . | 0% | ? | 2%
CN(C)c1ccc(C2Nc3ccccc3C(=O)N2NS(C)(=O)=O)cc1 (stereo not drawn) | ? | 15* | 20 | 11% | 26% | -3%
Cn1c(=O)c(=O)n(C)c2cc(S(=O)(=O)CCC(=O)Nc3ccccc3C(F)(F)F)ccc21 | . | . | . | . | . | 5%
CC1(C(=O)Nc2cccc(-n3cnnn3)c2)Cc2ccccc2C(=O)O1 (stereo not drawn) | . | . | . | . | -2% | -12%
Cc1ccc2nc(C)cc(Nc3ccc4c(c3)OCCO4)c2c1 | -100% | 60* | 38* | . | ? | 11%
O=C(O)c1ccc(Cl)c(S(=O)(=O)Nc2ccccc2C(=O)Nc2ccc(Cl)cc2)c1 | 27% | 1 | 56 | 35% | 6% | -1%
Nc1nonc1-n1nnc(C(=O)N/N=C/c2ccc(OCc3cccc(Cl)c3)cc2)c1CN1CCCCC1 | 11% | 27* | 33 | 1% | 7% | 15%
COc1ccc(/C=N/c2nc3ccccc3n2C)cc1OC | 24% | 27 | -10 | 1% | 15% | -1%
CCCCNC(=O)C1(C)CCN1C(=O)c1oc2ccccc2c1C (stereo not drawn) | . | . | . | . | . | 8%
CC(C)(C)N1C(=O)c2ccccc2NC(=O)C1C(=O)NCCc1ccccc1 (stereo not drawn) | . | . | . | . | . | 2%
Cc1cc(C)c2c(c1)/C(=N/NC(=O)c1cc(C)oc1C)CCC2 | -19% | 36* | 26 | ? | -25% | 2%
O=C(COc1ccc([N+](=O)[O-])cc1)N/N=C/c1cc([N+](=O)[O-])ccc1N1CCOCC1 | -6% | -1 | 14 | -21% | 3% | 15%
COC(=O)c1ccc(CSc2ccccc2NC(=S)Nc2cccc(SC)c2)o1 | . | . | . | . | . | 114%
COc1cccc(C(=O)NNC(=O)c2ccc3ccccc3c2)c1 | . | . | . | . | 1% | 32%
SMILES | Pf growth 96h | CHX counter | Shiga toxin inh | Pf growth 48h | HCV inh | AMA1 RON2 block
CC(NC(N)=O)C(=O)Nc1ccc(Cl)c(S(=O)(=O)Nc2ccc(Br)cc2)c1 (stereo not drawn) | -3% | -4 | -12 | 6% | 9% | -7%
O=C1c2ccccc2C(=O)N1CCCCSc1nnnn1-c1ccccc1 | ? | 10 | -19 | 0% | -23% | 10%
CC(C)(C)C(=O)OCc1cn(-c2ccc(Cl)cc2)nn1 | 146% | 24* | 40 | 121% | 12% | -6%
O=C(Nc1ccc(N2CCN(C(=O)c3ccco3)CC2)cc1)c1ccc(F)cc1 | 66% | -2 | 3 | 0% | ? | -9%
COc1ccc(-c2cc(=O)[nH][nH]2)cc1OC | . | 1 | 2 | 12µM* | ? | -7%
O=C(NCC(=O)N(c1cccnc1)C(C(=O)NC1CCCC1)c1ccccc1F)c1ccco1 (stereo not drawn) | 5% | -5 | -4 | 11% | -2% | 7%
CCOC(=O)N/N=C1\CC(C)CC(C)(C)C1 (stereo not drawn) | 2% | 11 | 25 | -3% | 25% | 4%
CCC(ONc1ccccc1C(F)(F)F)(C(=O)NN(C)C)c1ccccc1 (stereo not drawn) | -2% | . | . | ? | -6% | 24%
O=C(NCCc1ccc(Cl)cc1)c1cnccn1 | 9% | 17* | 9 | 66% | 9% | -14%
COc1ccccc1C(=O)Nc1ccc(CN2CCCCC2)cc1 | 14% | 11* | 10 | -16% | -27% | 20%
CC(/C=N/NC(=O)Cc1cccs1)=C\c1ccco1 | -25% | 41* | 37 | 53% | ? | 14%
CC[C@]12c3[nH]c4ccccc4c3CCN1C(=O)C(CC(=O)NCc1cccc(C(F)(F)F)c1)C[C@@H]2C(=O)N1CCN(C(=O)C2CC2)CC1 (stereo partly drawn) | . | . | . | . | ? | -11%
CC1CCc2c(nc3nc[nH]n3c2=O)C1 (stereo not drawn) | 1.2µM* | -4 | -16 | . | 6% | 3%
COc1cc(C(=O)Nc2ccc3nc(N4CCN(C)CC4)cc(C)c3c2)cc(OC)c1OC | -1% | 9 | 26 | 0.33µM* | ? | -3%
CN(C)c1ccc(/C=C(\Cl)c2nc3ccccc3s2)cc1 | 62% | 66* | 79* | 91% | ? | -13%
CC(=O)c1c(C)[nH]c(C(=O)N(C)C(c2ccccc2)c2ccccc2)c1C | ? | -2 | 6 | ? | ? | -4%
COc1cc(C(=O)NCCC(=O)NCc2cccs2)cc(OC)c1OC | . | . | . | . | . | 8%
CC1CCc2nc(NC(=O)c3ccco3)sc2C1 (stereo not drawn) | -2% | 3 | -24 | 37% | ? | 9%
CCC(c1nnnn1Cc1ccco1)N(CCc1ccccc1)Cc1cc2cc(C)ccc2[nH]c1=O (stereo not drawn) | 314% | -7 | -17 | 13µM* | ? | -2%
CCOC(=O)C1(Cc2ccc(OC)cc2)CCN(C(=O)c2cc(C)on2)CC1 | 62% | 18* | 18 | -5% | -3% | -3%
CSc1ccc(CN2CCC(C)(Oc3ccc(C(C)=O)cc3)C2)cc1 (stereo not drawn) | . | . | . | . | . | -25%
